Measured values from PubChem BioAssay AID1159580 (chemical genetic matrix, 2015).
“And” between values parts separate entries of the source, which are not always exact repeats. Identical values can stand only once. The whole screen tested about 5,500 compounds, of which about 2,000 (36%) were called active. Another 18% or so got no clear call; they are omitted. No stated cut-off is given here; in the data, active means normalized growth mostly below about 0.91 (no sharp cut-off); inconclusive means no clear call, values can overlap the other calls; inactive means mostly above about 0.92. The list shows a part of the results.

Assay: chemical genetic growth profiling, strain panel (AID 1159580);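 further: tested at 20 µM; growth read once vehicle control cultures reached saturation at 30 °C; 1 = growth at the plate median or of vehicle wells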
Settings: S. cerevisiae deletion strains, growth OD

Measured: normalized growth

C[C@]12CCC3C(CC[C@]4(O)C[C@@H](O)CC[C@]34C=O)[C@@]1(O)CCC2C1=CC(=O)OC1 (stereo not given in full)
active: locus YER015W, strain faa2, stronger effect = lower value 0.922
inactive: locus YAL021C, strain ccr4, stronger effect = lower value 0.92 | locus YAL026C, strain drs2, stronger effect = lower value 0.983 | locus YAL030W, strain snc1, stronger effect = lower value 0.975 | locus YBL061C, strain skt5, stronger effect = lower value 0.979 | locus YBR009C, strain hhf1, stronger effect = lower value 0.967 | locus YBR021W, strain FUR4, stronger effect = lower value 1 | locus YBR023C, strain chs3, stronger effect = lower value 0.98 | locus YBR171W, strain sec66, stronger effect = lower value 0.986 | locus YBR229C, strain ROT2, stronger effect = lower value 0.94 | locus YBR231C, strain swc5, stronger effect = lower value 0.995 | locus YBR279W, strain paf1, stronger effect = lower value 0.986 | locus YCL011C, strain gbp2, stronger effect = lower value 0.943 | locus YCL016C, strain dcc1, stronger effect = lower value 0.958 | locus YCL029C, strain bik1, stronger effect = lower value 0.962 | locus YCL069W, strain vba3, stronger effect = lower value 0.981 | locus YCR088W, strain abp1, stronger effect = lower value 0.988 | locus YDL005C, strain med2, stronger effect = lower value 0.969 | locus YDL035C, strain GPR1, stronger effect = lower value 0.964 | locus YDL040C, strain nat1, stronger effect = lower value 0.992 | locus YDL074C, strain BRE1, stronger effect = lower value 1.01 | locus YDL101C, strain DUN1, stronger effect = lower value 0.987 | locus YDL185W, strain tfp1, stronger effect = lower value 0.962 | locus YDL192W, strain arf1, stronger effect = lower value 0.976 | locus YDR001C, strain nth1, stronger effect = lower value 0.967 | locus YDR069C, strain doa4, stronger effect = lower value 0.986 | locus YDR101C, strain arx1, stronger effect = lower value 0.97 | locus YDR137W, strain rgp1, stronger effect = lower value 0.971 | locus YDR159W, strain sac3, stronger effect = lower value 1.05 | locus YDR162C, strain NBP2, stronger effect = lower value 0.975 | locus YDR195W, strain ref2 1.01 | locus YDR297W, strain sur2, stronger effect = lower value 0.994 | locus YDR318W, strain mcm21, stronger effect = lower value 0.98 | locus YDR334W, strain swr1, stronger effect = lower value 0.978 | locus YDR335W, strain msn5, stronger effect = lower value 0.989 | locus YDR388W, stronger effect = lower value 0.982 | locus YDR392W, strain spt3, stronger effect = lower value 0.889 | locus YDR502C, strain sam2, stronger effect = lower value 0.99 | locus YEL003W, strain gim4, stronger effect = lower value 0.991 | locus YEL037C, strain rad23, stronger effect = lower value 0.979 | locus YEL061C, strain CIN8 (second series), stronger effect = lower value 0.984 | locus YEL061C, strain CIN8, stronger effect = lower value 0.986 | locus YER016W, strain bim1, stronger effect = lower value 0.991 | locus YER110C, stronger effect = lower value 0.98 | locus YER111C, strain swi4, stronger effect = lower value 1.02 | locus YER155C, strain BEM2 (second series), stronger effect = lower value 1.06 | locus YER155C, strain BEM2, stronger effect = lower value 0.994 | locus YER167W, strain BCK2, stronger effect = lower value 0.984 | locus YFR010W, strain ubp6, stronger effect = lower value 0.982 | locus YGL078C, strain dbp3, stronger effect = lower value 0.996 | locus YGL086W, strain mad1, stronger effect = lower value 0.992 | locus YGL167C, strain pmr1, stronger effect = lower value 0.965 | locus YGL173C, strain kem1, stronger effect = lower value 0.994 | locus YGL227W, strain vid30, stronger effect = lower value 0.998 | locus YGL240W, strain doc1, stronger effect = lower value 1.03 | locus YGL248W, strain PDE1, stronger effect = lower value 1 | locus YGL253W, strain hxk2, stronger effect = lower value 0.985 | locus YGR135W, strain pre9, stronger effect = lower value 0.975 | locus YGR229C, strain SMI1, stronger effect = lower value 0.991 | locus YGR252W, strain gcn5, stronger effect = lower value 0.988 | locus YHR013C, strain ard1, stronger effect = lower value 0.953 | locus YHR027C, strain rpn1, stronger effect = lower value 0.973 | locus YHR030C, strain SLT2, stronger effect = lower value 0.991 and 0.995 | locus YHR079C, strain IRE1 (second series), stronger effect = lower value 0.98 | locus YHR079C, strain IRE1, stronger effect = lower value 0.988 | locus YHR094C, strain hxt1, stronger effect = lower value 0.976 | locus YHR129C, strain ARP1, stronger effect = lower value 0.989 | locus YHR142W, strain chs7, stronger effect = lower value 0.971 | locus YHR200W, strain rpn10, stronger effect = lower value 0.964 | locus YIL066C, strain RNR3, stronger effect = lower value 0.95 | locus YIL073C, strain SPO22, stronger effect = lower value 0.958 | locus YIL125W, strain kgd1, stronger effect = lower value 0.969 | locus YIR030C, strain dcg1, stronger effect = lower value 0.975 | locus YJL092W, strain hpr5, stronger effect = lower value 0.97 | locus YJL095W, strain BCK1 (second series), stronger effect = lower value 0.98 | locus YJL095W, strain BCK1, stronger effect = lower value 1.05 and 1.01 | locus YJL115W, strain asf1, stronger effect = lower value 0.968 | locus YJL129C, strain trk1, stronger effect = lower value 0.999 | locus YJL134W, strain LCB3, stronger effect = lower value 0.98 | locus YJL154C, strain vps35, stronger effect = lower value 0.984 | locus YJL164C, strain tpk1, stronger effect = lower value 0.933 | locus YJL166W, strain qcr8, stronger effect = lower value 1 | locus YJL168C, strain set2, stronger effect = lower value 0.982 | locus YJL187C, strain SWE1 (second series), stronger effect = lower value 1.01 | locus YJR043C, strain POL32, stronger effect = lower value 0.964
